Screening data as filed in PubChem BioAssay.
AmpC detergent: qHTS Inhibitors of AmpC Beta-Lactamase (assay with detergent) | P00811 | Potency, µM (highest dose often 114 µM), most hits filed as inhibitors | 370,000 tested, 0.041% active | AmpC hydrolysis of nitrocefin, absorbance 480 nm, 0.01% Triton; note: nearly all actives have a fitted effect of over 25% in size
Target sequence (P00811 whole entry, looked up): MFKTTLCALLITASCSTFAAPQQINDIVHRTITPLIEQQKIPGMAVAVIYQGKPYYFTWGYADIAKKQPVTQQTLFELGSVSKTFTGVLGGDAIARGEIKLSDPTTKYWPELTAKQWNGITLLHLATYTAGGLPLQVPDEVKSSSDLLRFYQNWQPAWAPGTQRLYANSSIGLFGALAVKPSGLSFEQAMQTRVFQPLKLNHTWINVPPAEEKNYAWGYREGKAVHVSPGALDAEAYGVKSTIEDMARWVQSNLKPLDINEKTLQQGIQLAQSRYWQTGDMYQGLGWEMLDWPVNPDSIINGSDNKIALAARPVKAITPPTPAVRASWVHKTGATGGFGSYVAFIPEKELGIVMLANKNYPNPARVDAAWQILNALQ
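20 mM phosphate pH 7.0 + 0.01% (detergent screen) or 0.0001% Triton X-100; 5.3 nM AmpC reagent; cpd preinc 15 min RT; nitrocefin (800 uM stock) to start; A480 q20 s × 4 min; Activity was normalised to no-enzyme and no-compound control wells.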
Sm TGR block: qHTS Assay for the Inhibitors of Schistosoma Mansoni Peroxiredoxins. Schistosoma mansoni thioredoxin glutathione reductase (TGR), Q962Y6. purified TGR, DTNB reduction, TNB absorbance 405 nm. Potency, µM (series often up to 114 µM), usual class: inhibitors. 360,000 tested, 3% active; note: nearly all actives have a fitted effect of over 60% in size
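TGR 20 nM + NADPH 100 uM (dispensed conc.), cpd preinc 15 min RT; start with NADPH (500 uM addition) then DTNB (15 mM addition). Kinetic TNB absorbance, 405 nm filter. Four-parameter Hill fit across titration.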
AmpC no deterg: qHTS Inhibitors of AmpC Beta-Lactamase (assay without detergent); 330,000 tested, 0.52% active; AmpC nitrocefin hydrolysis, absorbance 480 nm, 0.0001% Triton; Potency, µM (top dose mostly 57.1 µM), usual class: inhibitors; note: nearly all actives have a fitted effect of over 20% in size
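20 mM phosphate pH 7.0 + 0.01% (detergent screen) or 0.0001% Triton X-100; 5.3 nM AmpC reagent; cpd preinc 15 min RT; nitrocefin (800 uM stock) to start; A480 q20 s × 4 min; Activity was normalised to no-enzyme and no-compound control wells.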
Large screens that a line does not name were inactive. In the library only some 3.3% were active in any assay of this set; here they are far more common. Calls come from the whole dose curve; as a rule, active = well fitted curve in the direction sought with a large enough effect; inconclusive = small, poorly fitted or top-dose-only effect, or another doubt; inactive = no such curve, though single readings can be large; an effect the other way counts as inactive or inconclusive.

CC1(C)Cc2c(C#N)c(NC3CCCCC3)nc(-c3ccco3)c2CO1	Sm TGR block 1.78µM
CCCCCCCC(=O)N/N=C/c1ccc([N+](=O)[O-])o1	Sm TGR block inconclusive
CS(=O)(=O)n1nc(OC(=O)c2cccc3ccccc23)cc1N	AmpC detergent inconclusive
CN1CCN(c2ccc(NC(=O)c3ccc(-c4ccc(Br)cc4)o3)cc2)CC1	none
COc1cc(NC(=O)Cc2noc3ccccc23)cc(OC)c1OC	none (no result: AmpC no deterg)
COc1ccc(OCC(=O)OCc2cc(=O)n3nc(C4CC4)sc3n2)cc1	none (no result: AmpC no deterg)
COc1cccc(-c2ccc3c(N)c(C(=O)NCc4ccc(Cl)cc4)sc3n2)c1	none (no result: AmpC no deterg)
COc1ccccc1-c1nc(S(=O)(=O)c2ccc(Cl)cc2)c(N(C)C)o1	Sm TGR block inconclusive
Cc1cccc(N2CC(c3nc4ccccc4n3CCC3CCCCC3)CC2=O)c1 (configuration not stated)	none (no result: AmpC no deterg)
COc1ccc(-n2c(=O)c3sc4ccccc4c3n(C)c2=O)cc1	none (no result: AmpC no deterg)
O=C1CCCCc2sc(Br)c([N+](=O)[O-])c2N1	Sm TGR block 0.79µM
COc1ccc(CCNC(=O)c2cc(-c3ccc(C)c(C)c3)nc3ccccc23)cc1OC	none (no result: AmpC no deterg)
COc1cccc(N2CCN(C(=O)c3cnc4c(-c5ccc(F)cc5)c(C)nn4c3C)CC2)c1	none (no result: AmpC no deterg)
Cc1cc(/C=C2/NC(=O)NC2=O)c(C)n1C	Sm TGR block 14µM
COc1ccc(-c2nnnn2C(C)C)cc1	none
CCn1cc(C(=O)NCc2ccc(Cl)cc2)c(=O)c2cc(S(=O)(=O)N(C)C3CCCCC3)ccc21	none (no result: AmpC no deterg)
O=C(/C=C/c1ccccc1O)c1ccco1	AmpC detergent inconclusive, Sm TGR block inconclusive
COc1ccc(C2C(C(=O)/C=C/c3ccco3)=C(O)C(=O)N2CCN2CCOCC2)cc1OC (configuration not stated)	Sm TGR block 11µM
CS(=O)(=O)n1nc(OC(=O)c2cccs2)cc1N	Sm TGR block 40µM
N#Cc1ccccc1Cn1c(=O)n(CCCC(=O)NCc2ccccc2Cl)c(=O)c2ccccc21	none (no result: AmpC no deterg)
